Source: a collection of fitness landscapes (doi:10.1016/j.celrep.2020.107928)
Whole data set: some 81,000 sequences, median “one-hybrid fitness for binding NBS DNA” near -0.1, cut for the highest 2% near 0.36. Many of the other results were omitted from the sample, so the highest values are more common in it than they were.

B1: Caulobacter ParB omega fusion; a variant is named by its letters at X, in order, B8GW30 (parent)
chain: MESVVVGEPGMSEGRRGLGRGLSALLGEVDAAPAQAPGEQLGGSREAPIEILQRNPDQPRRTFREEDLEDLSNSIREKGVLQPILVRPSPDTAGEYQIVAGERAWRAAQRAGLKTVPIMVRELDDLAVLEIGIIENVQRADLNVLEEALSYKVLMEKFERTQENIAQTIGKSXSHVANXMRLLXLPDEVQSYLVSGELTAXHARAIAAAADPVALAKQIIEGGLSVRETEALARKAPNLSAGKSKGGRPPRVKDTDTQALESDLSSVLGLDVSIDHRGSTGTLTITYATLEQLDDLCNRLTRGI

Variants of: B1
Assay: one-hybrid fitness for binding NBS DNA (the Noc-binding site; scaled: cognate 1, non-cognate 0); higher = stronger binding
Conditions: with NBS DNA site
In short: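 Fitness here means the log change in variant-to-wild-type read ratio between plasmids sequenced before and after selection. That scale was set so cognate equals 1 and non-cognate equals 0. The selection was a bacterial one-hybrid screen of Caulobacter ParB libraries, four specificity codons randomised, in E. coli USO carrying a HIS3 reporter with the site 19 bp from the promoter, grown 48 hours at 37°C on M9-minus-histidine with 0.1 mM IPTG and 5 mM 3-AT.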

| Variant | one-hybrid fitness for binding NBS DNA |
| --- | --- |
| VKTS | ≤ 0.2 |
| LYFR | ≤ 0.2 |
| CLSP | ≤ 0.2 |
| QWKS | ≤ 0.2 |
| SAIE | ≤ 0.2 |
| RCVA | ≤ 0.2 |
| RRVA | 0.571 |
| RSVA | ≤ 0.2 |
| SFPF | ≤ 0.2 |
| CLCS | ≤ 0.2 |
| HDRG | ≤ 0.2 |
| PCMM | ≤ 0.2 |
| QANP | ≤ 0.2 |
| QSDS | ≤ 0.2 |
| QHNN | ≤ 0.2 |
| QHNS | 0.419 |
| QADS | ≤ 0.2 |
| QSNS | 0.421 |
| QHDS | ≤ 0.2 |
| QMNS | 0.458 |
| QMNP | ≤ 0.2 |
| QSNH | 0.273 |
| QANS | 0.392 |
| QMDS | ≤ 0.2 |

| Variant | one-hybrid fitness for binding NBS DNA |
| --- | --- |
| KNIF | ≤ 0.2 |
| WQYS | ≤ 0.2 |
| YNRS | ≤ 0.2 |
| VAGY | ≤ 0.2 |
| ITFA | ≤ 0.2 |
| TSRF | ≤ 0.2 |
| KQID | ≤ 0.2 |
| QLNP | ≤ 0.2 |
| QLNS | 0.385 |
| QLDS | ≤ 0.2 |
| QCNS | 0.534 |
| QINS | 0.329 |
| QPNS | ≤ 0.2 |
| CAVL | ≤ 0.2 |
| QSKQ | 0.351 |
| QRVQ | 0.511 |
| QSVQ | 0.291 |
| QPVQ | 0.598 |
| QRKQ | 0.492 |
| QRPQ | ≤ 0.2 |
| QPKQ | ≤ 0.2 |
| QWKF | ≤ 0.2 |
| LTYT | ≤ 0.2 |
| THMS | ≤ 0.2 |

| Variant | one-hybrid fitness for binding NBS DNA |
| --- | --- |
| QFPN | ≤ 0.2 |
| GTPY | ≤ 0.2 |
| EAGR | ≤ 0.2 |
| MHRT | ≤ 0.2 |
| RVTM | ≤ 0.2 |
| RVTN | ≤ 0.2 |
| RVTS | 0.392 |
| RVTY | ≤ 0.2 |
| RVTH | ≤ 0.2 |
| RVTP | ≤ 0.2 |
| RVTT | 0.449 |
| RVTR | 0.429 |
| RVTD | ≤ 0.2 |
| LTHY | ≤ 0.2 |
| RNVL | ≤ 0.2 |
| GFEG | ≤ 0.2 |
| DLLN | ≤ 0.2 |
| QAHD | ≤ 0.2 |
| QAPR | 0.275 |
| QAHR | 0.541 |
| QAHQ | ≤ 0.2 |
| QAGH | ≤ 0.2 |
| MARR | 0.414 |
| QAGD | ≤ 0.2 |

| Variant | one-hybrid fitness for binding NBS DNA |
| --- | --- |
| MAYR | ≤ 0.2 |
| QAIR | 0.308 |
| MARN | ≤ 0.2 |
| QAYR | 0.464 |
| QAGR | 0.525 |
| PHID | ≤ 0.2 |
| SLRF | ≤ 0.2 |
| CMGR | ≤ 0.2 |
| NAWR | ≤ 0.2 |
| STPW | ≤ 0.2 |
| CRAL | ≤ 0.2 |
| FGKT | ≤ 0.2 |
| GADW | ≤ 0.2 |
| KKET | ≤ 0.2 |
| MDLY | ≤ 0.2 |
| QARD | 0.23 |
| QARP | 0.24 |
| QARR | 0.973 |
| AKDS | ≤ 0.2 |
| LERS | ≤ 0.2 |
| RRDQ | 0.241 |
| RSKQ | ≤ 0.2 |
| RRVQ | 0.428 |
| RCKQ | 0.254 |

| Variant | one-hybrid fitness for binding NBS DNA |
| --- | --- |
| RRYQ | 0.207 |
| RCVQ | 0.215 |
| RPVQ | 0.397 |
| RFVQ | ≤ 0.2 |
| RRRQ | 0.401 |
| RKVQ | ≤ 0.2 |
| RRKQ | 0.436 |
| RSVQ | ≤ 0.2 |
| GWHC | ≤ 0.2 |
| VAYS | ≤ 0.2 |
| MTCD | ≤ 0.2 |
| DSMI | ≤ 0.2 |
| KMGG | ≤ 0.2 |
| CFTM | ≤ 0.2 |
| YTCL | ≤ 0.2 |
| NNIR | ≤ 0.2 |
| LTMG | ≤ 0.2 |
| YGMS | ≤ 0.2 |
| RDGN | ≤ 0.2 |
| AVNT | ≤ 0.2 |
| WVRG | ≤ 0.2 |
| LRPM | ≤ 0.2 |
| KTIT | ≤ 0.2 |
| DVIS | ≤ 0.2 |

| Variant | one-hybrid fitness for binding NBS DNA |
| --- | --- |
| LRVF | ≤ 0.2 |
| QPKF | ≤ 0.2 |
| QCKF | 0.387 |
| QRVF | ≤ 0.2 |
| QRKF | 0.405 |
| QTVF | ≤ 0.2 |
| QRPF | ≤ 0.2 |
| QTLF | ≤ 0.2 |
| QTKF | 0.43 |
| QSKF | 0.29 |
| ASVE | ≤ 0.2 |
| QMSV | ≤ 0.2 |
| QFMT | ≤ 0.2 |
| SSYL | ≤ 0.2 |
| ETES | ≤ 0.2 |
| RVIR | 0.242 |
| VVRC | ≤ 0.2 |
| HHPQ | ≤ 0.2 |
| VVGI | ≤ 0.2 |
| EYWD | ≤ 0.2 |
| RMRA | 0.409 |
| RYDA | ≤ 0.2 |
| RSRA | 0.317 |
| RCRA | 0.422 |

| Variant | one-hybrid fitness for binding NBS DNA |
| --- | --- |
| RYRA | 0.367 |
| RMDA | ≤ 0.2 |
| RTYA | 0.268 |
| RMYA | ≤ 0.2 |
| RPRA | ≤ 0.2 |
| RYYA | ≤ 0.2 |
| RTDA | ≤ 0.2 |
| RTRA | 0.446 |
| GMVG | ≤ 0.2 |
| QAEN | ≤ 0.2 |
| LNQS | ≤ 0.2 |
| QLYL | ≤ 0.2 |
| PLQD | ≤ 0.2 |
| RKRA | 0.45 |
| RKYA | 0.344 |
| RKDA | ≤ 0.2 |
| LPLA | ≤ 0.2 |
| AQDR | ≤ 0.2 |
| LIAK | ≤ 0.2 |
| RQKD | ≤ 0.2 |
| RQKS | 0.581 |
| RQVH | ≤ 0.2 |
| RQKP | ≤ 0.2 |
| RQKH | 0.376 |

| Variant | one-hybrid fitness for binding NBS DNA |
| --- | --- |
| RQYC | ≤ 0.2 |
| RQKN | 0.214 |
| RQVC | ≤ 0.2 |
| RQKC | 0.381 |
| PEWV | ≤ 0.2 |
| NNCS | ≤ 0.2 |
| ASVF | ≤ 0.2 |
| CPDH | ≤ 0.2 |
| EDYG | ≤ 0.2 |
| PTEW | ≤ 0.2 |
| LKYT | ≤ 0.2 |
| VKLR | ≤ 0.2 |
| WHHR | ≤ 0.2 |
| CGEV | ≤ 0.2 |
| PNVE | ≤ 0.2 |
| RKKV | 0.277 |
| WVQL | ≤ 0.2 |
| KPKT | ≤ 0.2 |
| KRVT | 0.547 |
| KCKT | 0.212 |
| KRKT | 0.66 |
| KCVT | ≤ 0.2 |
| KPVT | ≤ 0.2 |
| CLTC | ≤ 0.2 |

| Variant | one-hybrid fitness for binding NBS DNA |
| --- | --- |
| AGTG | ≤ 0.2 |
| LNTG | ≤ 0.2 |
| GMVQ | ≤ 0.2 |
| PNQS | ≤ 0.2 |
| SNTG | ≤ 0.2 |
| AFGR | ≤ 0.2 |
| RKNW | ≤ 0.2 |
| QVHP | ≤ 0.2 |
| QVHT | 0.373 |
| QVNH | ≤ 0.2 |
| QVNT | 0.44 |
| QVPT | ≤ 0.2 |
| QVRT | 0.56 |
| QVHS | 0.296 |
| QVYT | 0.268 |
| QVDT | ≤ 0.2 |
| VWQD | ≤ 0.2 |
| RNQS | 0.281 |
| FLHG | ≤ 0.2 |
| RITP | ≤ 0.2 |
| RATP | ≤ 0.2 |
| RATR | 0.43 |
| RTTQ | ≤ 0.2 |
| RSTN | ≤ 0.2 |

| Variant | one-hybrid fitness for binding NBS DNA |
| --- | --- |
| RSTP | ≤ 0.2 |
| RITR | 0.437 |
| RTTR | 0.571 |
| RTTF | ≤ 0.2 |
| RITD | ≤ 0.2 |
| RATN | ≤ 0.2 |
| RSTR | 0.447 |
| PCDK | ≤ 0.2 |
| FRRH | ≤ 0.2 |
| RLSY | ≤ 0.2 |
| INTS | ≤ 0.2 |
| LHDW | ≤ 0.2 |
| TECL | ≤ 0.2 |
| SMQN | ≤ 0.2 |
| TDVE | ≤ 0.2 |
| RLTR | 0.443 |
| RLTQ | ≤ 0.2 |
| RHTG | ≤ 0.2 |
| RRTF | ≤ 0.2 |
| RLTY | ≤ 0.2 |
| RKTR | 0.602 |
| RRTR | 0.75 |
| RRTC | 0.314 |
| RHTR | 0.459 |

| Variant | one-hybrid fitness for binding NBS DNA |
| --- | --- |
| RHTK | ≤ 0.2 |
| RKTK | ≤ 0.2 |
| RKTN | ≤ 0.2 |
| RNPQ | ≤ 0.2 |
| MEAC | ≤ 0.2 |
| CITN | ≤ 0.2 |
| YDAI | ≤ 0.2 |
| TGAY | ≤ 0.2 |
| NFLN | ≤ 0.2 |
| CWAR | ≤ 0.2 |
| PSCM | ≤ 0.2 |
| QDAF | ≤ 0.2 |
| APPH | ≤ 0.2 |
| CTYS | ≤ 0.2 |
| ATYE | ≤ 0.2 |
| RMTH | ≤ 0.2 |
| RCTR | 0.534 |
| RFTR | 0.298 |
| RMTR | 0.446 |
| RMTP | ≤ 0.2 |
| RPTR | ≤ 0.2 |
| FPHC | ≤ 0.2 |
| CSFN | ≤ 0.2 |
| QSVN | ≤ 0.2 |

| Variant | one-hybrid fitness for binding NBS DNA |
| --- | --- |
| QSVD | ≤ 0.2 |
| QCVR | 0.48 |
| QSVR | 0.379 |
| QPVH | ≤ 0.2 |
| QDVR | ≤ 0.2 |
| QPVN | ≤ 0.2 |
| QGVR | ≤ 0.2 |
| QPVR | 0.377 |
| RICA | ≤ 0.2 |
| IIHR | ≤ 0.2 |
| TNLI | ≤ 0.2 |
| SPSF | ≤ 0.2 |
| FYQC | ≤ 0.2 |
| GTTP | ≤ 0.2 |
| QCER | 0.438 |
| QIER | 0.219 |
| QPER | ≤ 0.2 |
| QTEP | ≤ 0.2 |
| QTER | 0.458 |
| QSER | 0.285 |
| QRER | 0.637 |
| QHER | 0.288 |
| QTEN | ≤ 0.2 |
| SKCT | ≤ 0.2 |

| Variant | one-hybrid fitness for binding NBS DNA |
| --- | --- |
| HAHK | ≤ 0.2 |
| QAQC | ≤ 0.2 |
| VFIG | ≤ 0.2 |
| QCSM | ≤ 0.2 |
| QSSH | ≤ 0.2 |
| QPSM | ≤ 0.2 |
| QRSM | 0.374 |
| QPSN | ≤ 0.2 |
| QRSH | 0.522 |
| QCSH | 0.272 |
| QRSN | 0.366 |
| QSSC | ≤ 0.2 |
| QCSC | ≤ 0.2 |
| QCSN | ≤ 0.2 |
| QRSC | 0.366 |
| YCVT | ≤ 0.2 |
| ANMM | ≤ 0.2 |
| GNYC | ≤ 0.2 |
